Laboratory results reported in PubChem BioAssay (Tox21).
Records with an inconclusive call do not appear. Calls of active or inactive are those of the source. Unless noted, the call rests on the fitted dose curve; in most records, active means well fitted curve in the direction sought with a large enough effect in the repeat runs; inconclusive means weak or mixed curves; inactive means no such curve, though single readings can be large; an effect the other way counts as inactive or inconclusive.

Columns and labels:
[1] = qHTS assay to identify small molecule that activate the aryl hydrocarbon receptor (AhR) signaling pathway - cell viability counter screen (AID 743086);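 further: HepG2 liver cells carrying the AhR DRE luciferase reporter; series mostly up to about 70 µM; nearly all actives have a fitted effect of over 45% in size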
In short: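 HepG2-AhR-luc (HG2L7.5c1) cells, 4000/well, treated 24 h at 37 C with compound; viability measured as CellTiter-Fluor fluorescence after 30 min in the same wells as the luciferase read.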

[2] = target: Peroxisome proliferator-activated receptor gamma (Homo sapiens) (UniProt P37231); assay: qHTS assay to identify small molecule antagonists of the peroxisome proliferator-activated receptor gamma (PPARg) signaling pathway (AID 743191; calls by dose curve; further: nearly all actives have a fitted effect of over 30% in size; further: potency means the concentration at half of the fitted maximal effect; on ratio activity, negative = inhibition: series mostly up to about 63 µM)
Sequence of Peroxisome proliferator-activated receptor gamma (Homo sapiens) (P37231 whole entry, looked up): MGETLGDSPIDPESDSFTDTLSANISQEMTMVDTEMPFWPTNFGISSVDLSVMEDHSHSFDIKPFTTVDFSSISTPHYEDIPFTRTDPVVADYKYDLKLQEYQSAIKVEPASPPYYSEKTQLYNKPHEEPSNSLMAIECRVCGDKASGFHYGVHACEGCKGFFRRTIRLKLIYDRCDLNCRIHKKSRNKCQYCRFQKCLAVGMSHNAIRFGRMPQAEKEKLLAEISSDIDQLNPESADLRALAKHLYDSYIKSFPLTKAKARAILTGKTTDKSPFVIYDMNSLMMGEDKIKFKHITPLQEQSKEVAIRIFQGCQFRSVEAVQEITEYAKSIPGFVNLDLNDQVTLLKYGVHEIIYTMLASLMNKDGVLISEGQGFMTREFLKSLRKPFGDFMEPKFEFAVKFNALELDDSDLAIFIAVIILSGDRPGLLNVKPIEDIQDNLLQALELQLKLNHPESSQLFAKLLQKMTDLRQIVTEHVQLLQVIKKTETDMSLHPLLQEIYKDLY
In short: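 GeneBLAzer PPARg UAS-bla HEK293H cells, 5 h post-plating, exposed to compounds 17 h at 37C. LiveBLAzer B/G FRET substrate added for 1 h at room temperature; beta-lactamase reporter read by fluorescence intensity.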

[3] = qHTS assay to identify small molecule antagonists of the peroxisome proliferator-activated receptor gamma (PPARg) signaling pathway - cell viability counter screen (AID 743194); further: nearly all actives have a fitted effect of over 55% in size
In short: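 Cytotoxicity counter screen in PPARg-bla HEK293H cells, same wells as reporter assay. Compounds plus 50 nM rosiglitazone (final) for 17 h at 37 C, then viability read by CellTiter-Glo luminescence.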

[4] = qHTS assay for small molecule agonists of the antioxidant response element (ARE) signaling pathway (AID 743202; active means well fitted activation curve with a large enough effect in the signal ratio in the repeat runs, not every such curve was filed as active; the % refers to the signal ratio)
In short: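 HepG2 ARE-bla cells; 16 h treatment at 37 C; FRET-based beta-lactamase fluorescence read after 2 h substrate incubation at room temperature.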

[5] = qHTS assay for small molecule agonists of the antioxidant response element (ARE) signaling pathway - cell viability counter screen (AID 743203; calls by dose curve; further: nearly all actives have a fitted effect of over 55% in size; further: potency means the concentration at half of the fitted maximal effect)
In short: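 Luminescence read-out (CellTiter-Glo, 30 min at room temperature) measured cell viability in the same wells as the ARE beta-lactamase reporter. HepG2 ARE-bla cells were treated with compounds for 16 hrs at 37C/5% CO2.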

[6] = qHTS assay to identify small molecule agonists of the peroxisome proliferator-activated receptor delta (PPARd) signaling pathway - cell viability counter screen (AID 743211); further: nearly all actives have a fitted effect of over 55% in size
In short: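 Viability of GeneBLAzer PPARd UAS-bla HEK293H cells was assessed after 17 h compound incubation at 37C, using CellTiter-Glo reagent added after the reporter read and luminescence recorded 30 min later.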

[7] = target: Peroxisome proliferator-activated receptor delta (Homo sapiens) (UniProt Q03181); assay: qHTS assay to identify small molecule agonists of the peroxisome proliferator-activated receptor delta (PPARd) signaling pathway (AID 743212; calls by dose curve)
Sequence of Peroxisome proliferator-activated receptor delta (Homo sapiens) (Q03181 whole entry, looked up): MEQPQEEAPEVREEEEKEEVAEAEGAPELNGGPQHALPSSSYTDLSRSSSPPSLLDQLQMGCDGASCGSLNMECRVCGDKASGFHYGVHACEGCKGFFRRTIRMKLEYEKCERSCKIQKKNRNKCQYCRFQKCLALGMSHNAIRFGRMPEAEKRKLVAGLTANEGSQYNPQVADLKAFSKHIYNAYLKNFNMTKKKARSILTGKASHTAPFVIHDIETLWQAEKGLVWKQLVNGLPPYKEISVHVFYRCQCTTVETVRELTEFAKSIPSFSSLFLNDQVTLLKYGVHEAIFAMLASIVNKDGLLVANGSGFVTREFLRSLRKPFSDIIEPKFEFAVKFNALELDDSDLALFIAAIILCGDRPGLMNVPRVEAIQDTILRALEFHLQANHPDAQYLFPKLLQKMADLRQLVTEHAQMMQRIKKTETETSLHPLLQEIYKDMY
In short: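 Tox21 library screened in GeneBLAzer PPARd UAS-bla HEK293H cells. After compound treatment at 37 C, a FRET-based beta-lactamase substrate was applied for 2 h and fluorescence recorded.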

[8] = qHTS assay to identify small molecule antagonists of the peroxisome proliferator-activated receptor delta (PPARd) signaling pathway - cell viability counter screen (AID 743213); further: nearly all actives have a fitted effect of over 50% in size
In short: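 Agonist-stimulated (L165041, 300 nM final) HEK293H PPARd UAS-bla cells are exposed to compounds for 17 h at 37 C, and ATP-based luminescence (CellTiter-Glo) from the same wells reports cytotoxicity.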

[9] = target: Peroxisome proliferator-activated receptor delta (Homo sapiens) (UniProt Q03181); assay: qHTS assay to identify small molecule antagonists of the peroxisome proliferator-activated receptor delta (PPARd) signaling pathway (AID 743215; active means well fitted inhibition curve with a large enough effect in the signal ratio in the repeat runs, not every such curve was filed as active; the % refers to the signal ratio; further: series mostly up to about 62 µM)
In short: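 HEK293H GeneBLAzer PPARd UAS-bla reporter cells; cpd + L165041 300 nM final, 17 h 37 C; LiveBLAzer B/G FRET substrate 2 h RT; fluorescence intensity read-out. Antagonist mode.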

[10] = target: Bile acid receptor (Homo sapiens) (UniProt Q96RI1); assay: qHTS assay to identify small molecule antagonists of the farnesoid-X-receptor (FXR) signaling pathway (AID 743217; active means well fitted inhibition curve with a large enough effect in the signal ratio in the repeat runs, not every such curve was filed as active; the % refers to the signal ratio)
Sequence of Bile acid receptor (Homo sapiens) (Q96RI1 whole entry, looked up): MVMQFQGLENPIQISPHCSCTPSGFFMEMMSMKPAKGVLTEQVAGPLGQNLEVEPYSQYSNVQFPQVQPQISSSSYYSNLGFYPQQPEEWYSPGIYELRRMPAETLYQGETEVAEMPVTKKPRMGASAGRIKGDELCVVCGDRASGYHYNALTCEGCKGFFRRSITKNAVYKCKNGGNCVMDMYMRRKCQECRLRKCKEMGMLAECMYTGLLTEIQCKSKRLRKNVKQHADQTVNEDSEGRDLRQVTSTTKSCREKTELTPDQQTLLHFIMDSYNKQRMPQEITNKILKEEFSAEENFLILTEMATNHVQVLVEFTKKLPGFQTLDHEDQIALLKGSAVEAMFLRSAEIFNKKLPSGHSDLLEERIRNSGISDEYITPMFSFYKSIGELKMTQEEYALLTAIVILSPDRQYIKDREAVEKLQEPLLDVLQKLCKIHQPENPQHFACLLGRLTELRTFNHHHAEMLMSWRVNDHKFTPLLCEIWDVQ
In short: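 Read-out: beta-lactamase FRET fluorescence (LiveBLAzer B/G substrate, 2 h, room temperature) in GeneBLAzer FXR-UAS-bla HEK 293T cells. Compounds were co-dosed with 50 uM chenodeoxycholic acid (final) and incubated 16 h at 37 °C.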

[11] = qHTS assay to identify small molecule agonists of the farnesoid-X-receptor (FXR) signaling pathway - cell viability counter screen (AID 743218); further: nearly all actives have a fitted effect of over 45% in size
In short: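 Luminescence from CellTiter-Glo, read after 30 min at RT, reports viability of GeneBLAzer FXR-UAS-bla HEK 293T cells treated 16 h with compounds in the wells used for the beta-lactamase reporter.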

[12] = target: Bile acid receptor (Homo sapiens) (UniProt Q96RI1); assay: qHTS assay to identify small molecule agonists of the farnesoid-X-receptor (FXR) signaling pathway (AID 743220; active means well fitted activation curve with a large enough effect in the signal ratio in the repeat runs, not every such curve was filed as active; the % refers to the signal ratio)
In short: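 FXR-UAS-bla HEK 293T cells carrying a UAS-driven beta-lactamase reporter were plated for 5 h at 37C/5% CO2, then exposed to DMSO-dissolved Tox21 10K compounds for 16 h at 37C. A LiveBLAzer B/G FRET substrate was loaded for 2 h at room temperature before fluorescence reading.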

[13] = qHTS assay to identify small molecule antagonists of the farnesoid-X-receptor (FXR) signaling pathway - cell viability counter screen (AID 743221; active means well fitted cell-killing curve with a large enough effect in the repeat runs, not every such curve was filed as active; further: nearly all actives have a fitted effect of over 50% in size)
In short: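 Quantitative HTS of the Tox21 10K library run in parallel with the beta-lactamase reporter read. HEK 293T cells carrying a UAS-driven bla reporter got compound and 50 uM CDCA (final) for 16 h; ATP-based luminescence followed.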

[14] = target: Peroxisome proliferator-activated receptor gamma (Homo sapiens) (UniProt P37231); assay: qHTS assay to identify small molecule agonists of the peroxisome proliferator-activated receptor gamma (PPARg) signaling pathway (AID 743094; active means well fitted activation curve with a large enough effect in the signal ratio in the repeat runs, not every such curve was filed as active; the % refers to the signal ratio)
In short: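 HEK293H PPARg-bla cells, 5 h settle at 37C/5% CO2; compound (DMSO) 17 h, 37C; B/G FRET substrate 1 h RT; fluorescence intensity read-out. qHTS format.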

[15] = qHTS assay for small molecule activators of the heat shock response signaling pathway - cell viability counter screen (AID 743209); further: nearly all actives have a fitted effect of over 50% in size
In short: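 HSE-bla HeLa; 1500 cells/well; overnight 37 C, 5% CO2; compound 5 h 37 C; LiveBLAzer B/G substrate 2.5 h RT; CellTiter-Glo 30 min RT; luminescence.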

[16] = qHTS assay for small molecule activators of the heat shock response signaling pathway (AID 743210; active means well fitted activation curve with a large enough effect in the signal ratio in the repeat runs, with a control signal flat, not every such curve was filed as active; the % refers to the signal ratio;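 further: HeLa cells with beta-lactamase reporter driven by heat shock elements; series mostly up to about 63 µM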)
In short: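 Following overnight attachment, HSE-bla HeLa cells received test compounds for 5 h at 37 C; beta-lactamase activity was then detected via FRET substrate fluorescence.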

[17] = target: Vitamin D3 receptor (Homo sapiens) (UniProt P11473); assay: qHTS assay to identify small molecule agonists of the vitamin D receptor (VDR) signaling pathway (AID 743222; calls by dose curve)
Sequence of Vitamin D3 receptor (Homo sapiens) (P11473 whole entry, looked up): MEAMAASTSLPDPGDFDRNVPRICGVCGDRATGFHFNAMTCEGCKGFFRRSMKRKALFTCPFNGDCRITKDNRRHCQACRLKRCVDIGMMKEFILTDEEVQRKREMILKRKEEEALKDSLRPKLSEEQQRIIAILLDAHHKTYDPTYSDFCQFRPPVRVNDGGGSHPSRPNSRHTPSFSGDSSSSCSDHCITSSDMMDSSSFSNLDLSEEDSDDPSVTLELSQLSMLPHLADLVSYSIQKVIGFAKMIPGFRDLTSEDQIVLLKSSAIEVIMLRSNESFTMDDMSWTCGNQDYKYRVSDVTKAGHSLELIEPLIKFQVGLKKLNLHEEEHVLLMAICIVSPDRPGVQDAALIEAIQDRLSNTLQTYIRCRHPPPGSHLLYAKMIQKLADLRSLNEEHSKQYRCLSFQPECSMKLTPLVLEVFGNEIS
In short: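 Beta-lactamase reporter readout (LiveBLAzer B/G FRET, 2 h RT) in VDR-bla cells after 16 h compound treatment at 37C, 5% CO2; cells pre-incubated 4 h before pin transfer of DMSO solutions.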

[18] = target: Vitamin D3 receptor (Homo sapiens) (UniProt P11473); assay: qHTS assay to identify small molecule antagonists of the vitamin D receptor (VDR) signaling pathway (AID 743223; active means well fitted inhibition curve with a large enough effect in the signal ratio in the repeat runs, not every such curve was filed as active; the % refers to the signal ratio)
In short: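 Fluorescence from LiveBLAzer B/G FRET substrate, read after 2 h at room temperature, reflects beta-lactamase reporter activity in VDR-bla cells treated 16 h at 37C with compounds and agonist 1alpha,25-dihydroxyvitamin D3 (3 nM final).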

[19] = qHTS assay to identify small molecule agonists of the vitamin D receptor (VDR) signaling pathway - cell viability counter screen (AID 743224); further: series mostly up to about 63 µM; nearly all actives have a fitted effect of over 50% in size
In short: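 Cytotoxicity counter screen: VDR-bla cells, 16 h compound exposure at 37C, 5% CO2; CellTiter-Glo luminescence, 30 min RT, same wells as bla read.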
On the % scale 0 is the no-effect control and ±100 the full control effect.

[O]=[Bi]
inactive: viability change, negative = cytotoxic [1] -5.07% [at 8.47 µM] | ratio activity, negative = inhibition [2] 6.53% [at 5.95 µM] | activity change, negative = cytotoxicity [3] -1.71% [at 5.95 µM] | activation [4] -9.19% [at 8.36 µM] | viability change, negative = cytotoxic [5] -0.248% [at 8.36 µM] | activity change, negative = cytotoxicity [6] 2.23% [at 5.95 µM] | activation [7] 2.74% [at 5.95 µM] | viability change, negative = cytotoxic [8] -12.9% [at 6.26 µM] | ratio activity, negative = inhibition [9] 3.78% [at 6.26 µM] | activity change, negative = inhibition [10] 6.5% [at 5.95 µM] | viability change, negative = cytotoxic [11] 7.08% [at 5.95 µM] | activation [12] 0.937% [at 5.95 µM] | activity change, negative = cytotoxicity [13] 2.95% [at 5.95 µM]

CCC(=O)OC/C=C/c1ccccc1
inactive: Potency [1] | Potency [14] | Potency [2] | Potency [3] | Potency [5] | Potency [15] | Potency [16] | Potency [6] | Potency [7] | Potency [8] | Potency [10] | Potency [11] | Potency [13] | outcome [17] | outcome [18] | Potency [19]

CCOC(=O)[C@@H](C)Oc1ccc(Oc2nc3ccc(Cl)cc3o2)cc1
inactive: Potency [1] | Potency [14] | Potency [3] | Potency [15] | Potency [16] | Potency [6] | Potency [8] | Potency [12] | Potency [13] | outcome [17] | Potency [19]

O=C(O)c1snc(Cl)c1Cl
inactive: Potency [1] | Potency [14] | Potency [2] | Potency [4] | Potency [5] | Potency [15] | Potency [6] | Potency [7] | Potency [8] | Potency [9] | Potency [11] | Potency [13] | outcome [17]

Fc1c(F)c(F)c(Br)c(F)c1F
inactive: Potency [1] | Potency [14] | Potency [2] | Potency [3] | Potency [5] | Potency [15] | Potency [16] | Potency [6] | Potency [7] | Potency [8] | Potency [11] | Potency [13] | outcome [17] | Potency [19]

O=C(CCCN1CCC(O)(c2ccc(Br)cc2)CC1)c1ccc(F)cc1
active: Potency [5] 29.8 µM
inactive: Potency [1] | Potency [14] | Potency [3] | Potency [16] | Potency [7] | Potency [8] | Potency [9] | outcome [17] | outcome [18] | Potency [19]

CC(CCc1ccc2c(c1)OCO2)NN (stereo unspecified)
inactive: Potency [1] | Potency [14] | Potency [2] | Potency [3] | Potency [5] | Potency [15] | Potency [16] | Potency [6] | Potency [7] | Potency [8] | Potency [9] | Potency [11] | Potency [13]

NC(=O)Nc1ccc(Cl)c(Cl)c1
inactive: Potency [1] | Potency [14] | Potency [3] | Potency [15] | Potency [16] | Potency [6] | Potency [7] | Potency [8] | Potency [9] | Potency [10] | Potency [11] | Potency [13] | outcome [17] | outcome [18] | Potency [19]

Cc1ccc(/C=N/n2c(-c3ccccc3)csc2=S)cc1
inactive: Potency [1] | Potency [3] | Potency [6] | Potency [7] | Potency [8] | Potency [11] | Potency [13] | outcome [17] | Potency [19]
active: Potency [2] 13.3 µM
